# Only some compounds are listed: those with a hit (about 1.6% of all), similar ones and a draw of the others.
# KCNQ2 block = blocks the rat KCNQ2 potassium channel. B-score at 10 µM. 1.1% of 310,000 active. CHO-K1 KCNQ2, FluxOR thallium flux, 20 min; active compounds read low;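 active = fluorescence ratio B-score at most minus 3 library SDs, with starting brightness B-score within 2 library SDs, cut at about -5.5 in these data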
# Target sequence (O88943 whole entry, looked up): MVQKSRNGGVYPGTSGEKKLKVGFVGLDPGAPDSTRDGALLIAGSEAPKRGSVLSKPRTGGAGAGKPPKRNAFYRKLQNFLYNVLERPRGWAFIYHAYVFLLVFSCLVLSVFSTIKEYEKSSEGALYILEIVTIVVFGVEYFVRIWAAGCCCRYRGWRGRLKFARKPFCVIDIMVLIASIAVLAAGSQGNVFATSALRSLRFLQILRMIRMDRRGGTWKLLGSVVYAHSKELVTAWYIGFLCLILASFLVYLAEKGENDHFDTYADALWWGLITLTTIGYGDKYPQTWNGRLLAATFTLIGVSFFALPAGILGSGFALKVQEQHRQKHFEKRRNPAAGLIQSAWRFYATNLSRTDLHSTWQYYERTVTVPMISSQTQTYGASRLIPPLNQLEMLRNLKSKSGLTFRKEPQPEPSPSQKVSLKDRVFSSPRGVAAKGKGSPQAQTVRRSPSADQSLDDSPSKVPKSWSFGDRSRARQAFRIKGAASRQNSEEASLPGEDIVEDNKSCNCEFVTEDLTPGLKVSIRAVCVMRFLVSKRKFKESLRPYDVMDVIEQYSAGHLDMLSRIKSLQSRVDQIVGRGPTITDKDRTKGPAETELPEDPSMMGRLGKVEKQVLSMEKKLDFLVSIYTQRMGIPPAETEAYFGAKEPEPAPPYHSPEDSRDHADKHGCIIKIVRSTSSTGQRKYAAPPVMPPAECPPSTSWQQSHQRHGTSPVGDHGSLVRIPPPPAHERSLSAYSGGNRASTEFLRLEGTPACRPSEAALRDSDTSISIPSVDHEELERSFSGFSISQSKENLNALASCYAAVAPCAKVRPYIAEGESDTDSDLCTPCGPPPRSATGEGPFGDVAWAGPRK
# KCNQ2 enhance = enhances the rat KCNQ2 potassium channel | B-score at 10 µM | 0.54% of 310,000 active | O88943 | AID 2239 | CHO-K1 KCNQ2, FluxOR thallium flux fluorescence; active compounds read high;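 active = fluorescence ratio B-score at least 3 SD of library B-scores, with initial fluorescence B-score within 3 of them, cut at about 5.3 in these data; same plate scores as AID 2156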;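 note: B-score of peak minus minimum over baseline fluorescence ratio after K+ and Tl+ stimulus; positive B-score means potentiation of KCNQ2 with more thallium influx and brighter signal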
# Kir21 confirm = confirmation of mouse Kir2.1 potassium channel inhibitors; shares compounds with KCNQ2 enhance; Kir2.1-expressing cells, FluxOR thallium flux fluorescence; active compounds read low; Tl flux remaining, % of negative control (active compounds read low), % at 10 µM; 41% of 2,300 active; AID 2032;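 active = Primary-screen hit whose thallium flux fell at least 3 control SD below untreated wells in both duplicates, with normal baseline fluorescence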;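 note: 0% = blank wells without stimulus and 100% = stimulated no-compound controls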
# HEK293 Tl flux = parental HEK293 activity in Kir2.1 inhibitor counter-screen. shares compounds with KCNQ2 enhance. parental HEK293 cells, FluxOR thallium flux fluorescence; 0% = unstimulated blank wells. FluxOR signal as % of negative control (100 = no effect), % at 10 µM. 19% of 2,300 active. AID 2105;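 active = dye signal at least 3 control SD above or below untreated wells in both duplicates, raw fluorescence within 3, either direction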;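 note: percent is based on the flux ratio of peak minus minimum fluorescence over baseline F0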
# CHO-K1 ctr = counter-screen for KCNQ2 potentiators: effect in parental CHO-K1 cells | shares compounds with KCNQ2 enhance | FluxOR thallium flux fluorescence; zero = vehicle mean+3SD, 100% = vehicle-minus-blank window | activity increase over 3SD of controls, % at 10 µM | 43% of 1,200 active;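 active = signal rise of at least 3 SD above the untreated control mean, in both duplicate wells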;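 note: counter screen of KCNQ2 potentiator hits so any rise reflects channel-independent effects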
# KCNQ1 pot spec = tests whether KCNQ2 potentiators also act on human KCNQ1; AID 2283; 28% of 1,200 active; CHO KCNQ1 stable, FluxOR thallium flux fluorescence; beyond 3SD, as % of vehicle-control signal; activation over 3SD threshold, % at 10 µM; shares compounds with KCNQ2 enhance;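 active = fluorescence ratio rise of at least 3 SD of vehicle wells above their mean, in both replicate wells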;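 note: 0% = vehicle mean plus 3 SD and 100% = vehicle minus unstimulated blank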
# KCNQ2 pot confirm = rat KCNQ2 channel potentiator confirmation; shares compounds with KCNQ2 enhance; AID 2287; 68% of 1,200 active; potentiation, less the hit threshold, % at 10 µM; CHO-KCNQ2 cells, FluxOR thallium flux fluorescence;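 active = fluorescence ratio rising 3 SD or more over the vehicle control mean in both replicates, plus primary screen hit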;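 note: peak minus minimum thallium fluorescence divided by baseline after K/Tl stimulus; 0% = vehicle mean plus 3 SD and 100% = vehicle minus unstimulated blank difference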
# Kir2-1 sel = mouse Kir2.1 off-target activity of KCNQ2 potentiators; HEK293 Kir2.1, FluxOR thallium flux fluorescence; activity over 3SD threshold, % at 10 µM; 2% of 1,200 active; shares compounds with KCNQ2 enhance;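 active = fluorescence ratio rise of at least 3 SD above the vehicle-control mean, seen in both replicates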;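 note: 0% = vehicle mean plus 3 SD and 100% = vehicle minus no-stimulus blank window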
# KCNQ2 W236L MoA = KCNQ2 potentiators acting on retigabine-insensitive rat KCNQ2 W236L mutant. shares compounds with KCNQ2 enhance. CHO KCNQ2-W236L, automated patch clamp current. current increase over 3SD of negative controls (%), active compounds read high, % at 25 µM. 10% of 940 active. AID 2558;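 active = current increase at least 3 SD of the untreated controls above them in both duplicate recordings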
# Active calls of the source: *; i = inactive; / = no result given.
SMILES,KCNQ2 block,KCNQ2 enhance,Kir21 confirm,HEK293 Tl flux,others
N/C(=N\OS(=O)(=O)c1ccc(Br)cc1)c1ccncc1,i,5.61*,i,i,CHO-K1 ctr=23.9*;KCNQ1 pot spec=-16.3;KCNQ2 pot confirm=-4.9;Kir2-1 sel=-46.9
COc1cc(C(=O)NCCC(=O)NC2CCC(C)CC2)cc(OC)c1OC (configuration not stated),i,/,/,/,
CCOc1cc(CNCc2ccncc2)cc(Br)c1OCc1ccc(F)cc1,i,/,i,i,
Cc1nc(SCC(=O)NCc2ccco2)c2c(C)c(C)sc2n1,i,/,/,/,
Cc1nc(N2CCN(Cc3ccccc3)CC2)c(C#N)c2c1COC(C)(C)C2,i,/,60.0%*,i,
O=C(NC(=S)Nc1ccccc1N1CCOCC1)c1sc2ccccc2c1Cl,i,0.64,/,/,
CCCCCNC(=O)c1ccc2c(=O)n(CC3CCCO3)c(=S)[nH]c2c1 (configuration not stated),i,0.82,/,/,
Cc1ccc(/C=C/C(=O)C2C(=O)c3ccccc3C2=O)cc1,i,7.26*,i,146.0%*,CHO-K1 ctr=-18.4;KCNQ1 pot spec=-18.6;KCNQ2 pot confirm=-2.3;Kir2-1 sel=-32.2;KCNQ2 W236L MoA=i
O=c1c2ccccc2[nH]c(=S)n1CCCn1ccnc1,i,/,/,/,
CCOC(=O)C1=NN(C(=O)c2ccc(C)cc2)C(O)(c2ccc(Cl)cc2)C1 (configuration not stated),i,25.4*,i,380.0%*,CHO-K1 ctr=0.0*;KCNQ1 pot spec=-17.7;KCNQ2 pot confirm=56.9*;Kir2-1 sel=-14.6;KCNQ2 W236L MoA=i
O=C(COC(=O)C1CC(=O)N(Cc2ccccc2)C1)c1ccc(Br)cc1 (configuration not stated),i,/,/,/,
CC1(C)CC(=O)C(C(c2ccco2)C2C(=O)CC(C)(C)CC2=O)C(=O)C1,i,9.79*,i,73.5%*,CHO-K1 ctr=-39.8;KCNQ1 pot spec=-15.8;KCNQ2 pot confirm=39.7*;Kir2-1 sel=-37.3;KCNQ2 W236L MoA=i
COc1ccccc1NC(=O)CC1CCCC1,i,0.84,/,/,
O=C1NC(=O)/C(=C/c2ccccc2Oc2ccc(Cl)cc2)S1,i,/,/,/,
C(#CCN1CCCC1)CC(c1ccccc1)c1ccccc1,i,/,40.5%*,i,
CC1(C)Cc2ccccc2-c2nc(NCCO)n(-c3ccccc3)c(=O)c21,i,0.82,/,/,
CCC(C)COC(=O)c1ccc(C(=O)O)cc1 (configuration not stated),i,/,/,/,
c1ccc(Oc2cnc3ccccc3n2)cc1,i,2.22,/,/,
N#Cc1ccc(C(=O)NCC2CCCCC2)cc1,i,0.42,/,/,
COC(=O)C1=NN(C(=O)c2ccc(Cl)cc2)C(O)(c2ccccc2)C1 (configuration not stated),i,7.22*,i,424.0%*,CHO-K1 ctr=-12.6;KCNQ1 pot spec=94.6*;KCNQ2 pot confirm=54.8*;Kir2-1 sel=-11.6;KCNQ2 W236L MoA=i
CCOC(=O)NC(C)N1C(=O)C2C3C=CC(C3)C2C1=O (configuration not stated),i,0.03,/,/,
N=C1/C(=C/c2cccs2)C(=O)N=C2SN=C(SCc3ccccc3)N12,i,3.94,/,/,
Cc1cc(SCC(=O)NCC(c2cccs2)N2CCOCC2)c(C)cc1Br (configuration not stated),i,5.39*,i,i,CHO-K1 ctr=38.0*;KCNQ1 pot spec=-10.6;KCNQ2 pot confirm=-5.4;Kir2-1 sel=-48.0;KCNQ2 W236L MoA=i
Cn1ccnc1Sc1ccccc1[N+](=O)[O-],i,/,/,/,
Cc1ccc(/C=C/C(=O)N2CC(C)CC(C)C2)o1 (configuration not stated),i,6.21*,i,i,CHO-K1 ctr=-6.9;KCNQ1 pot spec=-7.0;KCNQ2 pot confirm=-1.0;Kir2-1 sel=-38.0;KCNQ2 W236L MoA=i
SMILES,KCNQ2 block,KCNQ2 enhance,Kir21 confirm,HEK293 Tl flux,others
Cc1ccc(COCC(CC(C)C)N2CCN(C(=O)c3cccc(C(F)(F)F)c3)CCC2=O)cc1 (configuration not stated),i,/,/,/,
CN(C(=O)Nc1ccccc1)C1CCCCC1,i,0.2,/,/,
CC1=CC(C)(C)n2c(O)c(N=NC(N)=S)c3c(C)ccc1c32,i,0.15,/,/,
Cc1ccc(S(=O)(=O)N(C)CC(=O)OCC(=O)N2CCCC2=O)cc1,i,0.35,/,/,
Cc1ccc(-c2nc3ccccn3c2NCc2ccc3c(c2)OCO3)cc1,i,/,75.5%*,i,
CSc1nnc(NC(=O)c2nc(S(=O)(=O)Cc3ccccc3F)ncc2Cl)s1,i,10.1*,/,/,CHO-K1 ctr=-16.5;KCNQ1 pot spec=-13.1;KCNQ2 pot confirm=50.0*;Kir2-1 sel=-53.6;KCNQ2 W236L MoA=17.9%*
Cc1nc(N)sc1-c1csc(Nc2ccc(Cl)cn2)n1,i,0.76,/,/,

# Assay outcomes from PubChem.
